Screening results as filed in PubChem.
GLP-1R agonist: GLP-1 receptor (human) agonism; actives 0.007% (n = 380,000); AID 624172; HEK293 GLP-1R CRE-luciferase, luminescence, 4-6 h; cells express a hypersensitive GLP-1R form; Potency, µM (top dose mostly 45.6 µM), for inactives: at the top dose activation, most hits filed as activators; further: potency means the concentration at half of the fitted maximal effect; % of control where 0% means no effect
Target sequence (P43220 whole entry, looked up): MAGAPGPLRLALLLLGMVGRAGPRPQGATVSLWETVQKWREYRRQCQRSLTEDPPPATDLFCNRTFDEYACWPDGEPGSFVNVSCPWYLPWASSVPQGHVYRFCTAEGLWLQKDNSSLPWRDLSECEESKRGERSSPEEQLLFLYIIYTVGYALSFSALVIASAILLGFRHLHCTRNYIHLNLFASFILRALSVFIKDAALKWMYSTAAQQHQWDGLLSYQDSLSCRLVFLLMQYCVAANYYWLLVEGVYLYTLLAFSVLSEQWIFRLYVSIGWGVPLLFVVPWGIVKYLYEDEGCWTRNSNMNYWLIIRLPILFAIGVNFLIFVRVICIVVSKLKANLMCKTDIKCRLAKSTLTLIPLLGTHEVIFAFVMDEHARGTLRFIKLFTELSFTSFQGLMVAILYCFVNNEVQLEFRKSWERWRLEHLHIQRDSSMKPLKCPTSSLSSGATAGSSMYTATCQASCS
D3 ag: activates the human D3 dopamine receptor | P35462 | D3R DiscoveRx beta-arrestin cells, luminescence, 90 min | max activation, % | actives 0.58% (n = 410,000); in the data active means max activation above about 30%; further: 0% is about no effect
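Cells at 1500/well, incubated overnight, then treated with pinned compounds (dopamine as control) for 90 min at 37 degrees C. DiscoveRx reagent added for 30 - 60 minutes at room temperature; luminescence read.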
GLP-1R inv ag: acts as inverse agonist at human GLP-1 receptor; P43220; HEK293 GLP-1R CRE-luciferase, luminescence, 24 h; GLP-1R form is constitutively active; Potency, µM (highest dose often 38.3 µM), without a hit: at the highest dose activity change, negative = inhibition, usual class: inhibitors; actives 1.6% (n = 410,000); further: potency means the concentration at half of the fitted maximal effect; on the % scale 0 is the no-effect control and ±100 the full control effect; nearly all actives have a fitted effect of over 55% in size
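Inverse agonists were sought by their lowering of basal cAMP reporter luciferase output in HEK293 cells stably carrying constitutively active human GLP-1R, after 24 h compound treatment.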
DRD3 antagonist: blocks the human D3 dopamine receptor | P35462 | D3R cells, DiscoveRx beta-arrestin luminescence, antagonist mode; active compounds read low | max response, negative = inhibition, % | actives 2.5% (n = 360,000); in the data active means max response below about -50%; inconclusive means no clear call, values can overlap the other calls; further: on the % scale 0 is the no-effect control and ±100 the full control effect
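Cells plated overnight at 1500 cells/well, then exposed to library compounds with dopamine controls for 90 minutes at 37 degrees C. DiscoveRx reagent added for 30–60 minutes at room temperature; luminescence read, quantitative HTS format.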
Active calls of the source: *; ? = inconclusive; nt = no result given; [ ] = dose if it differs, or a comment. The list is not random: actives were taken first. Their share in the collection is about 4.3%. Unless noted, the call rests on the fitted dose curve; in most records, active means well fitted curve in the direction sought with a large enough effect; inconclusive means small, poorly fitted or top-dose-only effect, or another doubt; inactive means no such curve, though single readings can be large; an effect the other way counts as inactive or inconclusive.

SMILES	GLP-1R agonist	D3 ag	GLP-1R inv ag	DRD3 antagonist
COC(=O)C1=C(c2ccc(OCc3ccccc3)cc2)C[C@@H]2CC[C@H]1N2C(=O)NCCN1CCOCC1	16%	-5	0%	-10
CC(Cc1ccccc1)[n+]1cc(/N=C(\[O-])Nc2ccccc2)on1 (stereo not drawn)	1%	1	48%	-54*
CCCN(CCC)C1CCc2ccc(O)cc2C1 (stereo not drawn)	1%	122*	-5%	nt
Cc1ccc(-c2nnc(Nc3ccc(OC(F)(F)Cl)cc3)c3ccccc23)cc1S(=O)(=O)NC(C)(C)CO	-4%	2	?	nt
Cc1ccc(N2CC(C(=O)Nc3cc(S(=O)(=O)N4CCCCC4)ccc3C)CC2=O)cc1 (stereo not drawn)	5%	-12	?	-21
Cc1cccc(C(O)c2ncc(-c3ccccc3Cl)[nH]2)c1C (stereo not drawn)	-3%	2	?	7
CC1=C[C@@H]2c3cccc4[nH]cc(c34)C[C@H]2N(C)C1	4%	54*	15%	-22
C1=C(c2ccccc2)CCNC1	2%	-36	-27%	-52*
CN(C(=O)c1ccco1)C1(c2ccccc2Cl)CCCCC1=O (stereo not drawn)	1%	-12	-13%	-53*
CNCCCN1c2ccccc2CCc2ccccc21	-2%	-82	4µM*	-75*
CCc1ccc(NC(=O)c2ccc3oc(=O)n(Cc4ccccc4)c3c2)cc1	nt	1	?	nt
O=c1[nH]c(=O)n(C2CCCCCC2)c(O)c1C=NC1CCN(Cc2ccccc2)CC1	-4%	-15	-32%	-58*
COc1cccc(CNCCc2ccc(F)cc2)c1	8%	2	?	-6
CCCCn1nnnc1C(C1CC1)N1CCC(n2c(=O)[nH]c3ccccc32)CC1 (stereo not drawn)	14%	-10	-10%	4
CCOC(=O)N1CCC(NC(=O)c2ccc3c(c2)N(Cc2cccc(C)c2)C(=O)c2ccccc2S3(=O)=O)CC1	-4%	-6	?	nt
C[C@H](N)C(=O)c1ccccc1	10%	1	nt	nt
O=c1c2ccccc2nc(-c2ccccc2Cl)n1-c1cccc(O)c1	-1%	-5	0.89µM*	-7
COC(=O)C1C2CC[C@@H](CC1OC(=O)c1ccccc1)N2 (stereo partly drawn)	18%	41*	8%	19
CC(=O)c1ccc(NC(=O)CSc2nc(=O)cc(N)n2-c2ccccc2)cc1	10%	5	30%	-13
Cc1ccccc1CN1Cc2cnnn2-c2ccccc2C1C#N (stereo not drawn)	-15%	-66	?	-115*
CCCCc1ccc2[nH]cc(CCN)c2c1	-1%	65*	10µM*	-1
COc1cc(CN2CCCC(C(=O)c3sccc3C)C2)cc(Cl)c1O (stereo not drawn)	8%	-19	?	-51*
Cc1ccc2c(c1)cc(C(=O)Nc1ccccc1C)n2C	nt	-18	?	nt
CCOC(=O)c1cccc(C2=C(CNC(=O)c3ccc([N+](=O)[O-])cc3)[C@H]3CC[C@@H](C2)N3Cc2ccccc2)c1	-1%	-17	?	-98*
CC(=O)NC1CCSC1=O (stereo not drawn)	nt	6	nt	nt
SMILES	GLP-1R agonist	D3 ag	GLP-1R inv ag	DRD3 antagonist
CCCCC[C@@H]1CCCCC[C@@H](O)C[C@@H](O)[C@H](O)/C=C/C(=O)O1	1%	6	-5%	9
Cc1cccc(N2CCN(CCc3ccccc3)CC2)c1C	-2%	20	?	-68*
O=c1[nH]c(=O)n(Cc2ccc(F)cc2)c(O)c1C=NCCN1CCCCC1	-8%	0	2%	-15
O=[As](O)(O)c1ccc(N=Nc2ccc(O)cc2)cc1	-8%	-13	8%	-99*
O=P(Nc1cccc(F)c1)(Oc1ccccc1F)Oc1ccccc1F	11%	5	11µM*	37
c1ccc(C(OCCN2CCNCC2)c2ccccc2)cc1	-3%	-1	?	-68*
Cc1c(Cl)cccc1NC(=O)c1oc2ccc(S(=O)(=O)N3CCC4(CC3)OCCO4)cc2c1C	nt	19	?	nt
Fc1ccc(Cn2nnnc2C(c2ccc(Cl)cc2)N2CC=C(c3ccc(F)cc3)CC2)cc1 (stereo not drawn)	2%	-4	?	-15
Cc1ccc(-n2nc3c(=O)n(CC(=O)NCC(C)c4ccccc4)nc(C)c3c2C)cc1 (stereo not drawn)	nt	-5	?	nt
ClCCN(CCCl)c1ccc(C=NNc2ncccn2)cc1	11%	3	?	-21
CCOC(=O)c1ccc(NC(=O)Nc2cc3c(cc2N2CCCCC2)n(CC)c(=O)n3CC)cc1	-13%	5	10µM*	nt
Cc1ccc(-c2nc3ccccc3c(=O)n2-c2cccc(O)c2)cc1	14%	9	1.8µM*	17
Cc1ccc2nc(N3CCC(C(=O)N4CCC5(CC4)OCCO5)CC3)sc2c1	-2%	5	2%	-51*
CC(C)[C@@]1(NC(=O)[C@@H]2C[C@@H]3c4cccc5[nH]cc(c45)C[C@H]3N(C)C2)O[C@@]2(O)[C@@H]3CCCN3C(=O)[C@H](Cc3ccccc3)N2C1=O	32%	-59	-6%	-96*
COc1ccc(-c2coc3c(C(=O)Nc4cc(OC)c(OC)c(OC)c4)cccc23)c(C)c1	-5%	17	4.5µM*	108
Cc1[nH]c2ccc(OC(F)(F)F)cc2c1CCNCc1ccc(Cl)cc1	5%	-2	4µM*	-25
CCC(=O)OC1[C@@H](N2CCCCC2)C[C@H]2[C@@H]3CC[C@H]4C[C@H](OC(C)=O)[C@@H](N5CCCCC5)C[C@]4(C)[C@H]3CC[C@]12C (stereo partly drawn)	0%	nt	nt	nt
CC(C)C[C@H](CN)CC(=O)O	nt	2	nt	nt
CN1CC(C(=O)c2ccc(Cl)cc2)C(c2ccccc2)C1 (stereo not drawn)	-1%	2	-29%	?
CCCCCn1c(N)c(C(=O)NCCN2CCOCC2)c2nc3ccccc3nc21	-27%	0	?	4
O=C(Nc1ccccc1)NC1CC2CCC(C1)N2 (stereo not drawn)	-9%	0	-2%	-26
O=C(NCC1=C(c2cccc3ccccc23)C[C@@H]2CC[C@H]1N2Cc1ccco1)c1ccncc1	14%	-14	?	-9
COc1ccc(NC(=O)Nc2ccc3c(c2)C(=O)N([C@H](C)CO)C[C@H](C)[C@@H](CN(C)Cc2ccc(Cl)c(Cl)c2)OCCCC[C@@H](C)O3)cc1	-2%	5	3.2µM*	2
CCC(N)CCc1c[nH]c2ccccc12 (stereo not drawn)	-1%[110 µM]	nt	nt	nt
COc1cc(C)c(CNCCc2c[nH]c3ccccc23)cc1C	3%	-17	?	11
SMILES	GLP-1R agonist	D3 ag	GLP-1R inv ag	DRD3 antagonist
N/C(=N\N=C\c1ccc(O)cc1O)N[N+](=O)[O-]	-1%	-4	1%	-64*
N#Cc1ccc(Cn2cc(C=O)c3ccccc32)cc1	1%	-1	7.1µM*	-21
COc1ccc(CCNC(=O)c2ccc3c(c2)N=C(C)c2cc(C)ccc2S3)cc1OC	1%	5	?	nt
CCOP(=O)(OCC)OCC	-6%	-90	12%	-110*
Cc1ccc2c(c1)C1CN(C)CCC1N2C(=O)c1ccccc1NS(=O)(=O)c1cccc(C(F)(F)F)c1 (stereo not drawn)	0%	1	?	-8
Clc1ccc(OCCCN2CCCC2)cc1Cl	-1%	-36	?	-66*
O=C(Nc1c(Cl)cccc1Cl)Oc1cccc2cccnc12	0%	2	?	-52*
Fc1cccc(CN2CCN(c3ccc(Cl)cc3)CC2)c1	-6%	1	?	-72*
